In PubChem BioAssay (EPA / NIEHS):
“And” between values parts separate entries of the source, which are not always exact repeats. Equal values may be shown once. Inconclusive results are not listed. A structure can be active in one record and inactive in another. The source made the active and inactive calls. The calls were made as follows: active = hit-call score of the fitted dose curve at least 0.9, where 1 is the maximum; inconclusive = response in the unintended direction; inactive = score below 0.9.

Tests used:
[1] = TOX21_p53_BLA_p2_viability: Viability Assessment in the Tox21 HCT-116 p53 Agonism Beta-lactamase Assay, Phase 2 (AID 2283591);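 also: compound exposure lasted 16 h at 37 °C; actives lower the ATP signal meaning cytotoxicity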
Outline: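 HCT116 p53-bla cells, 4000/well, dosed after 5 h plating (217-fold dilution of DMSO stocks) and incubated 16 h at 37C. Viability taken as cellular ATP by CellTiter-Glo luminescence after 30 min RT; signal loss marks cytotoxicity.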

[2] = target: Cellular tumor antigen p53 (Homo sapiens) (UniProt P04637); assay: TOX21_p53_BLA_p2_ratio: Tox21 HCT-116 p53 Agonism Beta-lactamase Assay, Ratio, Phase 2 (AID 2283592)
Cellular tumor antigen p53 (Homo sapiens), sequence (P04637 whole entry, looked up): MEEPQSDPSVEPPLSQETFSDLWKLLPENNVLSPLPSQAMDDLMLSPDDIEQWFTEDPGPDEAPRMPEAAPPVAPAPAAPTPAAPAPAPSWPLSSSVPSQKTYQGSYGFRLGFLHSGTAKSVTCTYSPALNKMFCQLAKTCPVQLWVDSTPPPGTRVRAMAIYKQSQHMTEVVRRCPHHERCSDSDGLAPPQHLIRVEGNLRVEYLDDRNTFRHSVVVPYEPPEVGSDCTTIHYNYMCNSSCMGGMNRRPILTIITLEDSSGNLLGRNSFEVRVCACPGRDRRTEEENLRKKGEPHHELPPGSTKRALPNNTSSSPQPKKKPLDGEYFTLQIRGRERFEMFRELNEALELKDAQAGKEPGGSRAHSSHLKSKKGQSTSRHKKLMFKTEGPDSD
Outline: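 HCT116 p53-bla; 4000 cells/well; 5 h pre-incubation; cpd in DMSO, 217-fold dilution; 16 h 37C/5% CO2; CCF4-AM 2 h RT; Ex 405, Em 460/530 ratio; DMSO = baseline; positive fitting direction.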

[3] = TOX21_p53_BLA_p3_viability: Viability Assessment in the Tox21 HCT-116 p53 Agonism Beta-lactamase Assay, Phase 3 (AID 2283593);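 also: cells exposed to compound for 16 h before reading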
Outline: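 HCT116 cells, 4000/well, dosed 5 h after plating by pin transfer (217-fold dilution from DMSO stock) and incubated 16 h at 37C, 5% CO2. Viability read as ATP luminescence with CellTiter-Glo after 30 min at room temperature.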

[4] = target: Cellular tumor antigen p53 (Homo sapiens) (UniProt P04637); assay: TOX21_p53_BLA_p3_ratio: Tox21 HCT-116 p53 Agonism Beta-lactamase Assay, Ratio, Phase 3 (AID 2283596)
Outline: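 HCT116 p53-bla cells (4000/well) given compound in DMSO (217-fold dilution) after 5 h, incubated 16 h at 37C. CCF4-AM substrate 2 h at room temperature; 460/530 nm emission ratio, gain fitted against DMSO.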

[5] = target: Cellular tumor antigen p53 (Homo sapiens) (UniProt P04637); assay: TOX21_p53_BLA_p5_ratio: Tox21 HCT-116 p53 Agonism Beta-lactamase Assay, Ratio, Phase 5 (AID 2283599)
Outline: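 HCT-116 p53-bla cells (4000/well) plated 5 h, dosed with compound (217-fold DMSO dilution) for 16 h at 37 C; CCF4-AM substrate 2 h at room temperature. Activity is the 460/530 nm emission ratio (405 nm excitation), fitted in gain-of-signal direction versus DMSO.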

[6] = TOX21_p53_BLA_p5_viability: Viability Assessment in the Tox21 HCT-116 p53 Agonism Beta-lactamase Assay, Phase 5 (AID 2283600)
Outline: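 4000 cells/well; 5 h pre-incubation; DMSO compounds pin-transferred, 217-fold dilution; 16 h, 37C/5% CO2; CCF4-AM 2 h RT; CellTiter-Glo 30 min RT; luminescence.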

[7] = target: Cellular tumor antigen p53 (Homo sapiens) (UniProt P04637); assay: TOX21_p53_BLA_p4_ratio: Tox21 HCT-116 p53 Agonism Beta-lactamase Assay, Ratio, Phase 4 (AID 2283601)
Outline: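 HCT-116 p53 beta-lactamase reporter cells (4000/well) preincubated 5 h, then compound (217-fold dilution of DMSO stock) for 16 h at 37C. CCF4-AM substrate added 2 h at room temperature; 460/530 nm emission ratio fitted upward versus DMSO.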

[8] = TOX21_p53_BLA_p4_viability: Viability Assessment in the Tox21 HCT-116 p53 Agonism Beta-lactamase Assay, Phase 4 (AID 2283597);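 also: hits lower the luminescence signal meaning cytotoxicity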
Outline: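 Cells plated, 5 h pre-incubation; DMSO compounds pinned (217-fold dilution); 16 h, 37C/5% CO2; CCF4-AM 2 h RT; CellTiter-Glo 30 min RT; luminescence read.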

Measured: AC50

CC(C)CCON=O
not listed: [8]
inactive: all other assays above

CC(C)[N+](C)(CCC(C(N)=O)(c1ccccc1)c1ccccc1)C(C)C
not listed: [8]
inactive: all other assays above

COC(=O)[C@@H](N)CCCN/C(N)=N/[N+](=O)[O-]
not listed: [6] | [8]
inactive: all other assays above

NC(=O)CN1CCCC1=O
not listed: [6] | [8]
inactive: all other assays above

C[C@@H]1CN(C2CCC(C#N)(c3ccc(F)cc3)CC2)CC[C@]1(C(=O)O)c1ccccc1 (stereo partly specified)
not listed: [6] | [8]
inactive: all other assays above

CCCCCCC[CH2][Sn]([Cl])([Cl])[CH2]CCCCCCC
inactive: [5] | [6] | [7]
active: [1] 66.6 µM | [2] 67 µM | [3] 57.1 µM | [8] 36.5 µM

CCOP(=S)(OCC)SC(CCl)N1C(=O)c2ccccc2C1=O (stereo unspecified)
not listed: [4]
inactive: all other assays above

CCBr
not listed: [5] | [8]
inactive: all other assays above

CCC(=O)O[C@]1(c2ccccc2)CCN(C)C[C@H]1C
not listed: [4]
inactive: all other assays above

CNCC(O)c1ccc(O)cc1 (stereo unspecified)
not listed: [4]
inactive: all other assays above

CN1C[C@H](CNC(=O)OCc2ccccc2)C[C@@H]2c3cccc4c3c(cn4C)C[C@H]21
inactive: [1] | [2] | [3] | [6]
active: [8] 38.7 µM

CC(C)[C@@]1(NC(=O)[C@@H]2C[C@@H]3c4cccc5[nH]cc(c45)C[C@H]3N(C)C2)O[C@@]2(O)[C@@H]3CCCN3C(=O)[C@H](Cc3ccccc3)N2C1=O
inactive: [1] | [2] | [3] | [8] | [5] | [6] | [7]
active: [8] 33.9 µM

C[C@]12C[C@H]3S[C@H]3C[C@@H]1CC[C@@H]1[C@@H]2CC[C@]2(C)[C@@H](O)CC[C@@H]12
inactive: [1] | [2] | [3] | [8] | [6]

CCCCCCC#N
not listed: [4]
inactive: all other assays above

COc1cc(C[C@@H](C)N)c(OC)cc1Br
inactive: [1] | [2] | [3] | [8] | [6]

C[C@]12N[C@H](Cc3ccccc31)c1ccccc12
not listed: [5] | [8]
inactive: all other assays above

Clc1c(Cl)c(Cl)c(Cl)c(Cl)c1Cl
not listed: [4] | [5]
inactive: all other assays above

CCCCCCCCCCCC[N+](C)(C)CCOc1ccccc1
active: [1] 28.1 µM and 30.3 µM | [2] 33.3 µM and 40.8 µM | [3] 53 µM and 22.3 µM | [8] 37.5 µM and 16.3 µM | [5] 85.4 µM and 44.8 µM | [6] 54.3 µM and 33.6 µM | [7] 36.1 µM

O=C1c2ccccc2C(=O)c2ccccc21
not listed: [4] | [5]
inactive: all other assays above

Cc1nc2ccccc2c(=O)n1-c1ccccc1Cl
inactive: [1] | [2] | [3] | [8] | [6]

CC(C)(C)NCC(O)c1cc(Cl)c(N)c(Cl)c1 (stereo unspecified)
inactive: [1] | [2] | [3] | [4] | [7]

COC(=O)C(C)N(C(=O)c1ccco1)c1c(C)cccc1C (stereo unspecified)
inactive: [1] | [2] | [3] | [8] | [5]
